# Results filed as inconclusive are left out. Active and inactive are the calls of the source. Calls come from the whole dose curve.
# Experiment: qHTS assay to identify small molecule agonists of the endoplasmic reticulum stress response signaling pathway - cell viability counter screen (AID 1159517); note: nearly all actives have a fitted effect of over 50% in size
# Conditions: ESRE-bla HeLa viability, CellTiter-Glo luminescence, 5 h; series mostly up to 61 µM
# From the text: U.S. Tox21 Program National Center for Advancing Translational Sciences [NCATS] NIH Chemical Genomics Center [NCGC] U.S. Environmental Protection Agency [EPA] National Institutes of Environmental Health Sciences [NIEHS] National Toxicology Program [NTP] U.S. Food and Drug Administration [FDA] Tox21 Assay Overview: Endoplasmic Reticulum (ER) plays an important role in cellular signaling, protein folding/maturation, stress response, lipid biosynthesis, calcium storage and release etc. Under stress conditions, proteins in ER misfold or unfold, and leading to the expression of ER stress responsive genes. ER stress has been associated with a variety of pathophysiological conditions such as cancer, inflammation, neurodegenerative diseases, diabetes, ischemic heart disease etc. To identify the compounds that induce ER stress response, an ER stress reporter cell line, CellSensor ESRE-bla HeLa (Life Technologies, Carlsbad, CA) containing a beta-lactamase reporter gene under control of the Endoplasmic reticulum Stress Response Element (ESRE) was used to screen Tox21 10K compound library. The cytotoxicity of the Tox21 compound library against the ESRE-bla HeLa cell line was tested in parallel by measuring cell viability using the CellTiter-Glo assay in the same wells.
# Tox21 Assay Protocol Summary: ESRE-bla HeLa cells were dispensed at 1,500 cells/6 uL of assay medium per well into black wall/clear-bottom 1536-well plates using a Multidrop Combi (ThermoFisher Scientific, Waltham, MA) dispenser. After the assay plates were incubated at 37 C and 5% CO2 for an overnight, 23 nL of compounds dissolved in DMSO, positive controls or DMSO only was transferred to the assay plate by a Pintool station (Kalypsys, San Diego, CA). The assay plates were incubated at 37 C and 5% CO2 for 5 hr. One uL of LiveBLAzer B/G FRET substrate (Life Technologies) was added using a FRD (Flying Reagent Dispenser, Aurora Discovery, San Diego, CA) and the plates were incubated at room temperature for 2 hr. Fluorescence intensity (405 nm excitation, 460 nm and 530 nm emissions) was measured using an Envision plate reader (PerkinElmer, Shelton, CT). For cytotoxicity, 4 ul/well of CellTiter-Glo reagent was added into the assay plates using an FRD. After 30 min incubation at room temperature, the luminescence intensity was measured using a ViewLux plate reader (PerkinElmer).
row,Compound,outcome
1,O=C(O)C1C(C(=O)O)C2(Cl)C(Cl)=C(Cl)C1(Cl)C2(Cl)Cl (stereo not given),inactive
2,Oc1ccc(Cl)cc1,inactive
3,Clc1cnc(Oc2ccc(Oc3ncc(Cl)cc3Cl)cc2)c(Cl)c1,inactive
4,O=S(=O)(O)OOS(=O)(=O)O,inactive
5,CN(C)C(=O)Cl,inactive
6,Nc1ccc(N)cc1,inactive
7,CNC(=O)O/N=C/C(C)(C)SC,inactive
8,CCOP(=S)(OCC)Oc1ccc([N+](=O)[O-])cc1,inactive
9,CCCCC(CC)C(=O)Cl (stereo not given),inactive
10,OCCCCO,inactive
11,COP(=S)(OC)SCN1C(=O)c2ccccc2C1=O,inactive
12,Sc1ccccc1,inactive
13,O=[N+]([O-])c1cc([As](=O)(O)O)ccc1O,inactive
14,[N-]=[N+]=CC(=O)OC[C@H](N)C(=O)O,inactive
15,CCOC(=O)CC(SP(=O)(OC)OC)C(=O)OCC (stereo not given),inactive
16,Cl[C@H]1OCCO[C@@H]1Cl,inactive
17,Nc1cccc(Cl)c1,inactive
18,Cc1ccccc1N,inactive
19,CN(C)CCC#N,inactive
20,CNCC(O)c1ccc(O)cc1 (stereo not given),inactive

row,Compound,outcome
1,C=C(C)C(=O)OCC(CC)CCCC (stereo not given),inactive
2,COC(C)(C)CCCC(C)C/C=C/C(C)=C/C(=O)OC(C)C (stereo not given),inactive
3,C[C@]12CC[C@H](O)CC1=CC[C@@H]1[C@@H]2CC[C@]2(C)C(=O)CC[C@@H]12,inactive
4,O=C(O)C(Br)Br,inactive
5,CCSC(=O)N1CCCCCC1,inactive
6,Cc1ccc(N=C=O)cc1N=C=O,inactive
7,N#Cc1cccc(C#N)c1,inactive
8,CN(C)C(=O)C(c1ccccc1)c1ccccc1,inactive
9,N#CN=C(N)N,inactive
10,Nc1nc(N)nc(NC2CC2)n1,inactive
11,O=[N+]([O-])c1ccc(Cl)cc1,inactive
12,ClC(Cl)c1ccccc1,inactive
13,C=CCN=C=S,inactive
14,O=[N+]([O-])c1ccc(Cl)c(Cl)c1,inactive
15,Nc1cc(Cl)cc(Cl)c1,inactive
16,CNC(=O)Oc1cccc2ccccc12,inactive
17,Oc1c(Br)cc(Br)cc1Br,inactive
18,CCOc1ccc(N)cc1,inactive
19,CNC(=O)O/N=C(\SC)C(=O)N(C)C,inactive
20,CC(=O)/C=C/c1ccccc1,inactive
